Data from PubChem BioAssay (EPA / NIEHS).
Records with an inconclusive call do not appear. The source made the active and inactive calls. How the source made its calls, unless noted: active means hit-call score of the fitted dose curve at least 0.9, where 1 is the maximum; inconclusive means response in the unintended direction; inactive means score below 0.9.

Columns and labels:
[1] = system: guinea pig Dopamine Transporter (DAT), gene 100714898; test: NVS_TR_gDAT: NovaScreen (NVS) Transporter Assay for guinea pig Dopamine Transporter (DAT) (AID 2283369);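 further: active compounds lower bound radioligand signal relative to DMSO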
How it was run: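 Scintillation counts of filter-retained radioligand report binding to guinea pig striatal membranes after 2 h. Activity scored as signal loss relative to DMSO, first at 25 uM in duplicate, then in concentration series to 50 uM.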

[2] = biological target: human Dopamine Transporter (DAT), SLC6A3 (gene 6531) (UniProt Q01959); test: NVS_TR_hDAT: NovaScreen (NVS) Transporter Assay for human Dopamine Transporter (DAT) (AID 2283374);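 further: activity means loss of bound radioligand signal relative to DMSO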
How it was run: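 Cell-free radioligand binding to extracted human DAT protein, read 1 h after dosing by filter-based scintillation counting. Loss of specific binding scored against DMSO baseline; primary screen in duplicate at 25 uM, actives then run in concentration series.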

[3] = biological target: human Norepinephrine Transporter (NET), SLC6A2 (gene 6530) (UniProt P23975); test: NVS_TR_hNET: NovaScreen (NVS) Transporter Assay for human Norepinephrine Transporter (NET) (AID 2283377);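 further: cell-free membrane protein extracted from CHO cells expressing human NET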
How it was run: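 Radioligand binding to human NET in cell-free CHO-derived protein preparations, read by filter-based scintillation counting 1 hour after dosing. Loss of signal versus DMSO baseline indicated displacement; primary screening in duplicate at 25 uM, actives then titrated.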

[4] = biological target: mouse Estrogen Receptor alpha (Era), Esr1 (gene 13982) (UniProt P19785); test: NVS_NR_mERa: NovaScreen (NVS) Nuclear Receptor Binding Assay for mouse Estrogen Receptor alpha (Era) (AID 2283378);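 further: hit means loss of bound radioligand signal relative to DMSO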
How it was run: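 Extracted mouse Era incubated with tritiated or iodinated radioligand plus test chemical, 18 h. Bound fraction separated on filters, counted by scintillation. DMSO = negative control/baseline; duplicate single-point at 25 uM, then concentration-response follow-up.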

[5] = biological target: Agonist Androgen Response Element (ARE), AR (gene 367) (UniProt P10275); test: OT_AR_ARELUC_AG_1440: Odyssey Thera (OT) 24-hour CHO-K1 Luciferase Assay for Agonist Androgen Response Element (ARE) (AID 2283379)
How it was run: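 Seed CHO-K1 cells; dose compounds for 24 h; add D-luciferin plus ATP in PBS; read luminescence. Signal increase relative to vehicle defines agonist activity, with at least 3 replicate wells per sample.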

[6] = biological target: Estrogen receptor beta (Homo sapiens) (UniProt Q92731); test: OT_ER_ERbERb_1440: Odyssey Thera (OT) 24-hour HEK293T Protein-Complementation Assay for Estrogen Receptor-beta/-beta Homodimer (AID 2283380);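 further: fluorescence gain from ER beta LBD homodimer complementation read by laser scanning cytometry; scored as signal increase over DMSO baseline for both agonists and antagonists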
How it was run: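 HEK293T cells stably expressing human ER-beta LBD (aa 310-547) PCA homodimer pair, dosed 24 h; formaldehyde-fixed, Draq5-stained. Readout: increase in nuclear (agonist) or nuclear plus cytoplasmic (antagonist) fluorescence intensity versus DMSO, gain-of-signal fitting.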

[7] = biological target: Estrogen receptor (Homo sapiens) (UniProt P03372); test: OT_ERa_GFPERaERE_0480: Odyssey Thera (OT) 8-hour HeLa Transcription Induction Assay for Estrogen Receptor (AID 2283381; active means hit-call score of the fitted dose curve at least 0.9, where 1 is the maximum; inactive means score below 0.9)
How it was run: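 Fluorescent reporter signal, imaged by microscopy and scored with image-analysis algorithms, was taken 8 h after chemical dosing of HeLa cells; activity was fitted upward relative to DMSO.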

[8] = biological target: Estrogen receptor (Homo sapiens) (UniProt P03372); test: OT_ERa_GFPERaERE_0120: Odyssey Thera (OT) 2-hour HeLa Transcription Induction Assay for Estrogen Receptor (AID 2283382)
How it was run: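 HeLa, 384-well, 2 h chemical exposure; GFP reporter induction (ERE), fluorescence microscopy; high content image analysis; positive fitting direction vs DMSO.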

[9] = biological target: Bile acid receptor (Homo sapiens) (UniProt Q96RI1); test: OT_FXR_FXRSRC1_0480: Odyssey Thera (OT) 8-hour HEK293T Protein-Complementation Assay for Farnesoid X receptor/SRC-1 Co-activator (AID 2283383)
How it was run: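 Human kidney HEK293T cells carried FXR/SRC-1 fragment-complementation constructs. Compounds were added and incubated 8 h. Reporter reassembly upon receptor–co-activator interaction was then quantified by fluorescence, with curves fitted in the positive direction relative to DMSO.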

[10] = biological target: Retinoic acid receptor RXR-alpha (Homo sapiens) (UniProt P19793); test: OT_NURR1_NURR1RXRa_1440: Odyssey Thera (OT) 24-hour HEK293T Protein Complementation Assay for Nurr1/retinoid X receptor (RXR) (AID 2283386)
How it was run: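 Interaction of Nurr1 with RXRα brings fused reporter fragments together in human HEK293T cells, restoring a functional reporter. Fluorescence intensity is measured 24 h after chemical treatment, and values are analysed in the positive direction against DMSO.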

[11] = biological target: Peroxisome proliferator-activated receptor gamma (Homo sapiens) (UniProt P37231); test: OT_PPARg_PPARgSRC1_0480: Odyssey Thera (OT) 8-hour Protein-Complementation Assay for Peroxisome Proliferator-activated Receptor Gamma / SRC-1 Co-activator (AID 2283387);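 further: nuclear to cytoplasmic split Venus YFP fluorescence ratio reporting PPARg SRC-1 interaction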
How it was run: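 Read-out: 488 nm N/C fluorescence ratio from complemented Venus YFP fragments, ≥350 cells per image, gain-of-signal fitted against DMSO baseline. Fusions of PPARg/SRC-1 with IFP1/IFP2 expressed transiently in HEK293T; compounds applied 8 h.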

[12] = biological target: Peroxisome proliferator-activated receptor gamma (Homo sapiens) (UniProt P37231); test: OT_PPARg_PPARgSRC1_1440: Odyssey Thera (OT) 24-hour Protein-Complementation Assay for Peroxisome Proliferator-activated Receptor Gamma/ SRC-1 Co-activator (AID 2283388);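 further: nuclear to cytoplasmic ratio of reconstituted Venus YFP fluorescence in fixed imaged cells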
How it was run: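 Protein-fragment complementation between PPARg and coactivator SRC-1 was measured by fluorescence imaging in transiently transfected HEK293T cells after 24 h treatment. Signal was quantified as N/C ratio in the 488 nm channel, with DMSO as negative control.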

[13] = CEETOX_H295R_11DCORT: CeeTox H295R High-throughput Steroidogenesis Assay for 11-Deoxycortisol (11DCORT) (AID 2283432; active means hit-call score of the fitted dose curve at least 0.9, where 1 is the maximum; inactive means score below 0.9;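 on AC50: 11-deoxycortisol secreted into the medium measured by LC-MS/MS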); conditions: actives raise or lower the signal
How it was run: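 H295R cells; 10 uM forskolin prestim 48 h; compound in 0.1% DMSO 48 h; media extracted with MTBE; 11-deoxycortisol by LC-MS/MS, 7-point standard curve; gain/loss vs DMSO baseline; viability by MTT in same wells.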

[14] = CEETOX_H295R_OHPREG: CeeTox H295R High-throughput Steroidogenesis Assay for OH-Pregnenolone (OHPREG) (AID 2283434; active means hit-call score of the fitted dose curve at least 0.9, where 1 is the maximum; inactive means score below 0.9); conditions: actives raise or lower the signal
How it was run: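 Human adrenal H295R cells were prestimulated 48 h with 10 uM forskolin, then exposed 48 h to chemical in 0.1% DMSO. Medium 17alpha-hydroxypregnenolone was quantified by HPLC-MS/MS after MTBE extraction; bidirectional fitting versus DMSO baseline.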

[15] = CEETOX_H295R_OHPROG: CeeTox H295R High-throughput Steroidogenesis Assay for OH-Progesterone (OHPROG) (AID 2283435; active means hit-call score of the fitted dose curve at least 0.9, where 1 is the maximum; inactive means score below 0.9;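 on AC50: 17alpha-hydroxyprogesterone secreted into medium measured by HPLC-MS/MS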); conditions: actives raise or lower the signal
How it was run: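 H295R, 10 uM forskolin prestim 48 h; cmpd in 0.1% DMSO 48 h; medium MTBE-extracted, HPLC-MS/MS for OH-progesterone; 7-pt std curve; bidirectional fit vs DMSO; MTT viability, chemicals diluted until viability >/=70%.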

[16] = biological target: Nuclear receptor subfamily 1 group I member 2 (Homo sapiens) (UniProt O75469); test: NVS_NR_hPXR: NovaScreen (NVS) Nuclear Receptor Binding Assay for human Pregnane X Receptor (PXR) (AID 2283365);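 further: a drop in FRET signal versus DMSO baseline means the compound binds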
How it was run: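 Human PXR protein, cell-free; compound added, incubated 2 h, TR-FRET read. Signal decrease vs DMSO = binding. Screened 25 uM duplicate, actives re-run as dilution series.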

[17] = biological target: Peroxisome proliferator-activated receptor gamma (Homo sapiens) (UniProt P37231); test: NVS_NR_hPPARg: NovaScreen (NVS) Nuclear Receptor Binding Assay for human Peroxisome Proliferator-activated Receptor gamma (PPARg) (AID 2283370)
How it was run: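 Chemicals were tested first in duplicate at 25 uM, then in concentration series if active. Binding to cell-free PPARg protein was measured by fluorescence polarization after 2 h, with loss of signal scored against DMSO.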

[18] = biological target: rat Androgen Receptor (AR), Ar (gene 24208) (UniProt P15207); test: NVS_NR_rAR: NovaScreen (NVS) Nuclear Receptor Binding Assay for rat Androgen Receptor (AR) (AID 2283366)
How it was run: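 Cell-free radioligand binding on extracts of prostate from testosterone-pretreated rats, read by filter-based scintillation counting 18 h after dosing. Loss of bound signal fitted positively versus DMSO; primary screen in duplicate at 25 uM, actives followed up in concentration series.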

Chain of Estrogen receptor beta (Homo sapiens) (Q92731 whole entry, looked up, the tested form may be a part): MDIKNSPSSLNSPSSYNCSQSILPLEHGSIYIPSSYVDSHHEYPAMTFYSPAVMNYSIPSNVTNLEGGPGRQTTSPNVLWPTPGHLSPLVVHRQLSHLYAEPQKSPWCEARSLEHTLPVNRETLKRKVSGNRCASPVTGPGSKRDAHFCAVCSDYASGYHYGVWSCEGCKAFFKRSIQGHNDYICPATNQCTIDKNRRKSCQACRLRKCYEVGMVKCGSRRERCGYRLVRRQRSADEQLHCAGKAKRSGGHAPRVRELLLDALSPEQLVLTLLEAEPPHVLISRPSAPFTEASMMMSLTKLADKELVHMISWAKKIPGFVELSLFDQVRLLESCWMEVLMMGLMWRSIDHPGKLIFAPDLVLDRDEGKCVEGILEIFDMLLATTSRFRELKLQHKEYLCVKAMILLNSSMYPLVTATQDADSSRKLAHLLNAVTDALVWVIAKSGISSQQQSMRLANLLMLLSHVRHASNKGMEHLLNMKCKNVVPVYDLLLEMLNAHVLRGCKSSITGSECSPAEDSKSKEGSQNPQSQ
Chain of Nuclear receptor subfamily 1 group I member 2 (Homo sapiens) (O75469 whole entry, looked up): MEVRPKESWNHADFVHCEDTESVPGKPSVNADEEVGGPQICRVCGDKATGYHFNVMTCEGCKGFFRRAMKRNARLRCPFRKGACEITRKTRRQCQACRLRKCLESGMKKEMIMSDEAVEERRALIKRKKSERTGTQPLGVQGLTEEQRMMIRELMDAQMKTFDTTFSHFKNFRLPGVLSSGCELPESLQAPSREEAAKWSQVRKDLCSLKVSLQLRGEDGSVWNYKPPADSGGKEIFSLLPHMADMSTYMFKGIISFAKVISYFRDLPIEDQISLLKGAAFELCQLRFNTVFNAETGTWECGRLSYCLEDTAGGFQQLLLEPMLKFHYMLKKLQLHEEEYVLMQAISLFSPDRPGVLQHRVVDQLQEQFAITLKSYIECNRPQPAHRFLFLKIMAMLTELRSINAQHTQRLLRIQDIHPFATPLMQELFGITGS
Chain of Agonist Androgen Response Element (ARE), AR (gene 367) (P10275 whole entry, looked up): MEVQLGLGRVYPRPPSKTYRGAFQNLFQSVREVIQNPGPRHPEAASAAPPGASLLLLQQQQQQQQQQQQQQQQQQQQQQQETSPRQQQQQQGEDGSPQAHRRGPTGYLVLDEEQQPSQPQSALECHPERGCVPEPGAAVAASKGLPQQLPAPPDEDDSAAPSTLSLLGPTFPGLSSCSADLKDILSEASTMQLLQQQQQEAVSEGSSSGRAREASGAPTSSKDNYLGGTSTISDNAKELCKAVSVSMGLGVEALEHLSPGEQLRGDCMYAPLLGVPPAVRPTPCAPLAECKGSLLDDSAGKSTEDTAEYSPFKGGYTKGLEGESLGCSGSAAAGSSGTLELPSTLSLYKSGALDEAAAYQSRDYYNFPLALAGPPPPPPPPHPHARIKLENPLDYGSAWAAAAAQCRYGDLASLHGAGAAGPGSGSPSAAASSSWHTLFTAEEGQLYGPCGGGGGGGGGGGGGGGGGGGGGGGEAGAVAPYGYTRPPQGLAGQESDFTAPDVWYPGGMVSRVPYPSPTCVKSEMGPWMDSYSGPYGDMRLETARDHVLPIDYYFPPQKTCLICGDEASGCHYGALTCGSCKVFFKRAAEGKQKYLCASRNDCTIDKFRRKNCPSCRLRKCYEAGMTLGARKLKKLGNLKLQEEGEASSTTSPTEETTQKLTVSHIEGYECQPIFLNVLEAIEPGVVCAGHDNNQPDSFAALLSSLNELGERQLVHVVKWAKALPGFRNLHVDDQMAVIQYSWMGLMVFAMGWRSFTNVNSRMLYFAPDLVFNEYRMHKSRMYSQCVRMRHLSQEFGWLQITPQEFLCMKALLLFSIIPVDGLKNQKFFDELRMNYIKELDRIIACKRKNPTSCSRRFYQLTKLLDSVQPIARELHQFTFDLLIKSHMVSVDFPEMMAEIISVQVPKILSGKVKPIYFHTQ
Chain of mouse Estrogen Receptor alpha (Era), Esr1 (gene 13982) (P19785 whole entry, looked up): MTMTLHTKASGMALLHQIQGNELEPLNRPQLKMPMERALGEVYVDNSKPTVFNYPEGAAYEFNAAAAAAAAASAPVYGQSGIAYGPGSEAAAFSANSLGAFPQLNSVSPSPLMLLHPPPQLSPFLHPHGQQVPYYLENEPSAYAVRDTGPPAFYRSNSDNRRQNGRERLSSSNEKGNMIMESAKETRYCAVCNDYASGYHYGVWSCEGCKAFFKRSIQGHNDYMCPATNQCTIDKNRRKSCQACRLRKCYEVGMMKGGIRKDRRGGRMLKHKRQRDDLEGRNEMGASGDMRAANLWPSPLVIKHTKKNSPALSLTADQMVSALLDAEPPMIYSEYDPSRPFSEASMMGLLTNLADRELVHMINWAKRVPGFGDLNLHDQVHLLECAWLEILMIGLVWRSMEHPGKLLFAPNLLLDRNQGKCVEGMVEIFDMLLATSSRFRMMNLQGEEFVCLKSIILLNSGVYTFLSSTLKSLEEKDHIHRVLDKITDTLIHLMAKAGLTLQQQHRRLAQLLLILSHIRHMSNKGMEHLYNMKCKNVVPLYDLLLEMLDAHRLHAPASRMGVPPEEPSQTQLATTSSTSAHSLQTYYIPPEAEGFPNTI
Chain of Retinoic acid receptor RXR-alpha (Homo sapiens) (P19793 whole entry, looked up, the tested form may be a part): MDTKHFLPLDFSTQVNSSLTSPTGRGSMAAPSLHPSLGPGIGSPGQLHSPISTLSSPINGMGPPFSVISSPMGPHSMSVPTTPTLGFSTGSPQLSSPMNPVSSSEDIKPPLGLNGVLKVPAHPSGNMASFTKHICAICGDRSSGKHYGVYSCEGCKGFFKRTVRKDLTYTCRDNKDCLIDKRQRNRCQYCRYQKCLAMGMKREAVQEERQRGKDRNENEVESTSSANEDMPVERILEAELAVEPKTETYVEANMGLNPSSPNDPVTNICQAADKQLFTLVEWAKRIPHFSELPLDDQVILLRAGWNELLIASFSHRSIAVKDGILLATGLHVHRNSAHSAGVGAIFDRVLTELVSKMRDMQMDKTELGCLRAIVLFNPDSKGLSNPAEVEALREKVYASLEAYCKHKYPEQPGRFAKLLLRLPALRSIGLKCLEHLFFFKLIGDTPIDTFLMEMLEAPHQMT
Chain of human Norepinephrine Transporter (NET), SLC6A2 (gene 6530) (P23975 whole entry, looked up): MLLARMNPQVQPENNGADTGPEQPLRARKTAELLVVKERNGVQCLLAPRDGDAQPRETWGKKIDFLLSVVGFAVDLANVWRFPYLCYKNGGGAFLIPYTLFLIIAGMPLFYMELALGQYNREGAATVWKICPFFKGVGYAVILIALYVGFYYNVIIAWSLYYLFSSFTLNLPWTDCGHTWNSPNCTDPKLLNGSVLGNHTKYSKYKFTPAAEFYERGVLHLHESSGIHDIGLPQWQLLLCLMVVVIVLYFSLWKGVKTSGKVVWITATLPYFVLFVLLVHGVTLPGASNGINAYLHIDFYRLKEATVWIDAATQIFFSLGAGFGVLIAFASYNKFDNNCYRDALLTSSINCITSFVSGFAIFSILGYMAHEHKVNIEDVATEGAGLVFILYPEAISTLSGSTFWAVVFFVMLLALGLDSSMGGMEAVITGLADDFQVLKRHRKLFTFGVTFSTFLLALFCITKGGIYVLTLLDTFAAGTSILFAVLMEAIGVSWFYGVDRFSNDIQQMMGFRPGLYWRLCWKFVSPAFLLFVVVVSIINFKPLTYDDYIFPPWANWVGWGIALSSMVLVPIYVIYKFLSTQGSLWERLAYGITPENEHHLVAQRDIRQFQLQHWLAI
Chain of Estrogen receptor (Homo sapiens) (P03372 whole entry, looked up): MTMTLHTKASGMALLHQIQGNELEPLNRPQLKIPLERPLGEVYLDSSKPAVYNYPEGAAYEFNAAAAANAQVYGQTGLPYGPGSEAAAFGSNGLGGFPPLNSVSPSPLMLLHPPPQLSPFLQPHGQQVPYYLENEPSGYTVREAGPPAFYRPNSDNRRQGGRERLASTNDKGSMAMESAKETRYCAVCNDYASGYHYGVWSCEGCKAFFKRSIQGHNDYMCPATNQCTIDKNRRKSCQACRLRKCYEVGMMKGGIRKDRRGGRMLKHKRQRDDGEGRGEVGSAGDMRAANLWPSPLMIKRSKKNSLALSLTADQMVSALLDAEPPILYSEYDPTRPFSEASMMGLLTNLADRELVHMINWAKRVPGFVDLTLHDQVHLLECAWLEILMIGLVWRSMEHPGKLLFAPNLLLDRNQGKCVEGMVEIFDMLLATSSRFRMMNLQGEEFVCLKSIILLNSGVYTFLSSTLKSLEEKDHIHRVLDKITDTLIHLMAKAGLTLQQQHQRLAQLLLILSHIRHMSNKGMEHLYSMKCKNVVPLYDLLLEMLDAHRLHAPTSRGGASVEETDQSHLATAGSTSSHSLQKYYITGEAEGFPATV
Chain of Bile acid receptor (Homo sapiens) (Q96RI1 whole entry, looked up, the tested form may be a part): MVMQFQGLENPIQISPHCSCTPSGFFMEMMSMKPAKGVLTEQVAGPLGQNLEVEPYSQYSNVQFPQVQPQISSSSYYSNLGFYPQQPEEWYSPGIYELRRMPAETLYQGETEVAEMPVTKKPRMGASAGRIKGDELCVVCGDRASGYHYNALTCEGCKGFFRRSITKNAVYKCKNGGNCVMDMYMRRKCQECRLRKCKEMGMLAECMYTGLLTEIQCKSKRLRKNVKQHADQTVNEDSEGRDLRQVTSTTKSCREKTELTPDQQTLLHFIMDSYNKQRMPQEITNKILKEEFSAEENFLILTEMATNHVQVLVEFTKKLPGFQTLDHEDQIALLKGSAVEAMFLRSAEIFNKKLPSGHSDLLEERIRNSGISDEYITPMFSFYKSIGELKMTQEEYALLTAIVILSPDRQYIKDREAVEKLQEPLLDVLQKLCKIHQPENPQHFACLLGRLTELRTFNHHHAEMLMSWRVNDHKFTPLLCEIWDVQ

Oc1ccc(Nc2ccccc2)cc1
AC50 [1]: 12.1 µM (active)
AC50 [2]: 6.97 µM (active)
AC50 [3]: 11.9 µM (active)
outcome [4]: inactive

CC(C)c1ccccc1N
outcome [3]: inactive

CCCCCCC(C)OC(=O)CCCCC(=O)OC(C)CCCCCC (stereo not given)
outcome [5]: inactive
outcome [6]: inactive
outcome [7]: inactive
outcome [8]: inactive
outcome [9]: inactive
outcome [10]: inactive
outcome [11]: inactive
outcome [12]: inactive

OC[C@@H](O)[C@@H](O)[C@H](O)[C@@H](O)CO
outcome [7]: inactive
outcome [10]: inactive
outcome [11]: inactive
outcome [12]: inactive

O[Si](c1ccccc1)(c1ccccc1)c1ccccc1
AC50 [3]: 25 µM (active)

CCCCCCS
outcome [13]: inactive
outcome [14]: inactive
outcome [15]: inactive

CCCCCCOC(=O)c1ccccc1
outcome [6]: inactive
outcome [7]: inactive
outcome [8]: inactive
outcome [9]: inactive
outcome [11]: inactive
outcome [12]: inactive

C1COCCN1
outcome [6]: inactive
outcome [7]: inactive
outcome [8]: inactive
outcome [10]: inactive

O=S(=O)(O)c1ccc2ccccc2c1
outcome [16]: inactive
outcome [7]: inactive
outcome [8]: inactive
outcome [9]: inactive
outcome [10]: inactive
outcome [11]: inactive
outcome [12]: inactive

[Co]
outcome [5]: inactive
outcome [6]: inactive
outcome [7]: inactive
outcome [8]: inactive
outcome [9]: inactive
outcome [10]: inactive
outcome [11]: inactive
outcome [12]: inactive

CC(CCl)OP(=O)(OC(C)CCl)OC(C)CCl (stereo not given)
AC50 [16]: 4.35 µM (active)
outcome [17]: inactive
outcome [6]: inactive
outcome [7]: inactive
outcome [8]: inactive
outcome [9]: inactive
outcome [12]: inactive

CC(=O)Nc1ccc(N=Nc2cc(C)ccc2O)cc1
AC50 [18]: 25 µM (active)
AC50 [13]: 33.7 µM (active)
outcome [14]: inactive
AC50 [15]: 16 µM (active)

COC(=O)C1CCC(C(=O)OC)CC1 (stereo not given)
outcome [16]: inactive
outcome [6]: inactive
outcome [7]: inactive
outcome [8]: inactive
outcome [9]: inactive
outcome [12]: inactive

CO[Si](OC)(c1ccccc1)c1ccccc1
outcome [3]: inactive

CNC(=S)NC
outcome [16]: inactive
outcome [5]: inactive
outcome [7]: inactive
outcome [8]: inactive
outcome [9]: inactive
outcome [11]: inactive
outcome [12]: inactive

CC/C=C\CCOC(C)=O
outcome [6]: inactive
outcome [7]: inactive
outcome [8]: inactive
outcome [11]: inactive
outcome [12]: inactive

CC(C)OC(=O)c1ccccc1C(=O)OC(C)C
outcome [7]: inactive
outcome [8]: inactive
outcome [9]: inactive
outcome [10]: inactive
outcome [11]: inactive
outcome [12]: inactive

c1ccc(B(c2ccccc2)c2ccccc2)cc1
outcome [4]: inactive
outcome [7]: inactive
AC50 [8]: 45.8 µM (active)
outcome [9]: inactive
outcome [10]: inactive
outcome [11]: inactive
outcome [12]: inactive
AC50 [13]: 33.7 µM (active)
AC50 [14]: 15 µM (active)
outcome [15]: inactive

CCCCC(CC)COP(=O)(O)OCC(CC)CCCC (stereo not given)
outcome [16]: inactive
outcome [17]: inactive
outcome [4]: inactive
outcome [7]: inactive
outcome [8]: inactive
outcome [9]: inactive
AC50 [11]: 64.4 µM (active)
AC50 [12]: 67.8 µM (active)
